A selection: hits, their analogues and other compounds. The true share with any hit is near 0.5%.
E coli growth-1: E. coli V3065 growth inhibition, primary screen, counter-screen for AddAB inhibitor project, absorbance, OD600. 18 h. AID 449728, 2010. hit rate 0.27% among 330,000. inhibition, % at 11.9 µM;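 active means inhibition above the campaign's mean inhibition across all tested compounds plus 3 SD, cut at about 9.9% in these data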;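 further: uninfected addAB+ strain grown without phage in ampicillin broth; 0% = DMSO wells and 100% = ciprofloxacin 0.95 µg/ml wells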
Tat export inh: E. coli Tat export inhibitors, primary screen, MC4100, TorA-mCherry reporter, fluorescence, single point; hit rate 0.036% among 340,000; AID 488895, 2010; inhibition, % at 10 µM;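 active means mean replicate inhibition at least 50% and at least half of replicates individually reaching 50%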;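 further: exported cargo escapes ClpAP degradation while cytoplasmic cargo is degraded and loses fluorescence; 0% = median of neutral control wells and 100% = median of NaSCN control wells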
AddAB inh: growth inhibition of E. coli expressing H. pylori AddAB, primary screen, AddAB inhibitor project, absorbance; AID 435030, 2010; inhibition, % at 11.9 µM; hit rate 0.29% among 330,000; in the data active means inhibition above about 12%;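 further: 0% = vehicle wells of infected cells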
phage Ecoli inh: growth loss of phage-infected E. coli, primary screen, RecBCD inhibitor project, absorbance, with phage, HTS. hit rate 0.26% among 360,000. inhibition, % at 11.9 µM. AID 651602, 2012; in the data active means inhibition above about 11%
E coli growth-2: E. coli growth inhibition, primary screen, OD600 | Escherichia coli growth, 23 h; active compounds read low | OD600 absorbance (concentration not given with the values) | hit rate 0.21% among 330,000 | AID 1053175, 2014;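 active means OD600 absorbance below the run mean of sample wells minus 3.6 SD, in any replicate, cut at about 0.56 in these data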
RecBCD conf: growth loss of phage-infected RecBCD+ E. coli, confirmation, RecBCD inhibitor project, absorbance, E. coli V66, T4 gene 2 phage; shares compounds with phage Ecoli inh; E. coli V66 + T4 2- phage, growth OD; inhibition, % at 11.9 µM; hit rate 45% among 890;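 active means mean inhibition over triplicates exceeding the hit threshold derived in the original primary screen, cut at about 11% in these data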
Ecoli viability: E. coli viability inhibition, counter-screen for RecBCD inhibitor project, absorbance, high throughput | inhibition, % at 11.9 µM | AID 651983, 2013 | absorbance (OD) growth | shares compounds with phage Ecoli inh | hit rate 29% among 890; in the data active means inhibition above about 20%;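 further: E. coli strain V66 grown with compound alone and no phage infection; 0% = bacteria with DMSO vehicle only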
AddAB phage OD: growth loss of phage-infected AddAB-carrying E. coli, confirmation, counter-screen for RecBCD inhibitor project, absorbance, E. coli V3065, T4 phage; AID 651984, 2013; hit rate 45% among 890; inhibition, % at 11.9 µM; E. coli expressing H. pylori AddAB + T4 phage, OD growth; gene 2 mutant T4, recBCD-deleted host; shares compounds with phage Ecoli inh;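 active means mean inhibition above the solvent-only control wells' mean plus 3 SD, cut at about 22% in these data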;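 further: higher means less bacterial growth from phage killing when AddAB is blocked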
An asterisk follows results filed as active; . = not tested or not shown.

SMILES	E coli growth-1	Tat export inh	AddAB inh	phage Ecoli inh	E coli growth-2	RecBCD conf	Ecoli viability	AddAB phage OD
Cc1noc(C)c1S(=O)(=O)N(C)CC1Oc2ccc(NC(=O)C3CCCCC3)cc2C(=O)N(C(C)CO)CC1C (stereo not drawn)	.	.	.	.	0.64	.	.	.
Cc1cc(=O)[nH]c(N=N/C(=N/Nc2ccccc2C)c2ccccc2)n1	3.1	2.5	1.1	5.0	.	.	.	.
CC(CC(=O)Nc1ccccc1C)=NNC(=O)Cc1csc(N)n1	.	.	.	.	0.715	.	.	.
Cc1nc(NC(N)=NS(=O)(=O)c2ccc([N+](=O)[O-])cc2)nc2ccccc12	.	.	.	.	0.666	.	.	.
CC(C)(C)C1COC(=O)CCCC=CCC(CC(=O)NCCO)C(=O)N1 (stereo not drawn)	.	.	.	.	0.699	.	.	.
CCOc1ccc(/C=C/C(=O)c2cc(Br)ccc(=O)c2O)cc1	9.4	1.1	12.9*	15.7*	0.693	6.6	9.8	2.9
COc1ccccc1NC(=O)NNC(=O)c1ccc2ccccc2c1O	.	0.0	.	11.1*	0.677	8.8	9.7	7.8
COc1cc(-c2nnc(COC(=O)c3ccc([N+](=O)[O-])o3)o2)cc(OC)c1OC	.	.	.	12.3*	.	-2.4	-0.3	14.2
CC(C)(C)C(=O)NC(=S)Nc1ccc(S(=O)(=O)Nc2nccs2)cc1	-1.1	-1.5	3.1	4.9	0.645	.	.	.
O=C(Nc1ccc(S(=O)(=O)N2CCOCC2)cc1)c1ccc([N+](=O)[O-])o1	4.1	-11.9	6.2	5.8	0.661	.	.	.
Cc1cc(O)c(C(C)C)cc1N=Nc1ccccc1C(=O)O	-0.8	3.1	-2.0	-2.1	0.661	.	.	.
Nc1c(Cl)ncnc1NN=Cc1ccnc2ccccc12	.	.	.	.	0.704	.	.	.
CCC(=O)Nc1sc(Cc2ccc3c(c2)OCO3)c(C)c1C(N)=O	-1.9	-2.9	-0.4	-0.1	0.661	.	.	.
CC(=NNc1nc2ccccc2o1)c1cc2ccccc2cn1	.	7.1	.	11.7*	.	10.6	11.6	18.4
Cc1cc(NC(=O)Nc2cccc([N+](=O)[O-])c2)no1	1.8	6.3	3.7	1.8	0.68	.	.	.
CCOc1ccc2c(c1)S/C(=C\c1cccs1)C(=O)N2	0.3	-6.7	0.7	53.8*	0.688	0.2	0.6	5.3
c1cc(-c2ccoc2)n2ccnc2c1	.	.	.	-1.8	.	.	.	.
Nc1nc(N)c2cc(Sc3cccc(C(F)(F)F)c3)ccc2n1	.	.	.	61.5*	.	67.4*	57.7*	85.8*
Nc1nc2cc(Br)ccc2o1	.	-15.8	.	13.7*	0.648	11.0*	11.5	27.6*
CCOC(=O)C1C2COc3cc(OC)ccc3C2N2C(=O)c3cc(F)c(F)cc3NC(=O)[C@@]12C (stereo partly drawn)	.	.	.	.	0.691	.	.	.
O=[N+]([O-])c1ccc(O)c2ncccc12	67.1*	20.0	64.0*	61.8*	0.066*	79.4*	73.7*	68.6*
Nc1c(Cl)ncnc1N/N=C/c1cccnc1	-0.3	6.2	0.0	2.8	.	.	.	.
CCC(C)NC(=O)C1c2ccccc2C(=O)N1Cc1cc(OC)ccc1OC (stereo not drawn)	1.4	2.9	-0.5	14.1*	0.72	1.3	0.7	3.0
CCN(CCOC(=O)Nc1ccc(Cl)cc1)C(=O)Nc1ccc(Cl)cc1	.	.	.	11.4*	.	4.5	5.2	1.4
O=C(N/N=C/c1ccc([N+](=O)[O-])o1)c1ccc2c(c1)OCO2	.	-15.4	.	11.1*	.	12.3*	12.3	102.5*
SMILES	E coli growth-1	Tat export inh	AddAB inh	phage Ecoli inh	E coli growth-2	RecBCD conf	Ecoli viability	AddAB phage OD
CNC(=C[N+](=O)[O-])NCCSCc1csc(CN(C)C)n1	.	.	.	.	0.706	.	.	.
COC(=O)c1cccc(C23CC4(C2)C(CN(C)C4c2ccccc2)C3c2ccccc2)c1 (stereo not drawn)	.	.	.	.	0.686	.	.	.
S=C(NCc1ccc(Cl)cc1)Nc1ccccc1	0.3	-10.1	0.0	5.0	0.665	.	.	.
Cc1cccc(NC(=O)COc2ccc(Br)cc2C=NO)c1	.	.	.	.	0.667	.	.	.
Cc1cccc(NC(=O)COC(=O)CN2CCCCCC2=O)c1C	-0.1	-11.8	-0.4	10.9*	0.672	0.8	0.8	-0.6
NS(=O)(=O)c1ccc(CCNC(=O)CC(NC(=O)c2ccccc2Cl)c2ccccc2)cc1 (stereo not drawn)	-2.0	2.0	-2.2	15.2*	0.667	-0.6	-0.1	4.8
O=C(Nc1ccc(Cl)cn1)c1ccc([N+](=O)[O-])o1	.	-28.2	.	18.1*	0.496	7.0	8.0	96.3*
CCc1nnc(NC(=O)C2CCCN2S(=O)(=O)c2ccc3c(c2)OCCO3)s1 (stereo not drawn)	.	.	.	.	0.68	.	.	.

Compound activity: PubChem, several laboratories
